Screen size: about 5,500 compounds; about 2,000 (36%) were called active. Not shown: some 18% with an inconclusive outcome. No stated cut-off is given here; in the data, active means normalized growth mostly below about 0.91 (no sharp cut-off); inconclusive means no clear call, values can overlap the other calls; inactive means mostly above about 0.92. This is one part of the list.
Experiment: chemical genetic growth profiling, strain panel (AID 1159580);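 further: tested at 20 µM; growth read once vehicle control cultures reached saturation at 30 °C; 1 = growth at the plate median or of vehicle wells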
Conditions: growth OD

Measured: normalized growth

CC(C)[C@@H]1CC[C@@H](C)C[C@H]1O
inactive: S. cerevisiae deletion strains, locus YJR066W, strain TOR1, stronger effect = lower value 0.942 | S. cerevisiae deletion strains, locus YJR075W, strain HOC1, stronger effect = lower value 1.01 | S. cerevisiae deletion strains, locus YKL009W, strain mrt4, stronger effect = lower value 1 | S. cerevisiae deletion strains, locus YKL068W, stronger effect = lower value 1.01 | S. cerevisiae deletion strains, locus YKL085W, strain MDH1 (second series), stronger effect = lower value 1.01 | S. cerevisiae deletion strains, locus YKL085W, strain MDH1, stronger effect = lower value 1.01 | S. cerevisiae deletion strains, locus YKL160W, strain elf1, stronger effect = lower value 0.986 | S. cerevisiae deletion strains, locus YKL190W, strain CNB1, stronger effect = lower value 1.01 | S. cerevisiae deletion strains, locus YKR001C, strain vps1, stronger effect = lower value 1 | S. cerevisiae deletion strains, locus YKR026C, strain gcn3, stronger effect = lower value 0.987 | S. cerevisiae deletion strains, locus YKR091W, strain srl3, stronger effect = lower value 0.974 | S. cerevisiae deletion strains, locus YLL001W, strain dnm1, stronger effect = lower value 0.997 | S. cerevisiae deletion strains, locus YLL026W, stronger effect = lower value 1 | S. cerevisiae deletion strains, locus YLL041C, strain sdh2, stronger effect = lower value 0.978 | S. cerevisiae deletion strains, locus YLR027C, strain aat2, stronger effect = lower value 0.997 | S. cerevisiae deletion strains, locus YLR039C, strain RIC1, stronger effect = lower value 1 | S. cerevisiae deletion strains, locus YLR058C, strain SHM2, stronger effect = lower value 1 | S. cerevisiae deletion strains, locus YLR102C, strain apc9, stronger effect = lower value 1.02 | S. cerevisiae deletion strains, locus YLR113W, strain HOG1, stronger effect = lower value 0.973 | S. cerevisiae deletion strains, locus YLR221C, strain rsa3, stronger effect = lower value 0.999 | S. cerevisiae deletion strains, locus YLR258W, strain gsy2, stronger effect = lower value 0.99 | S. cerevisiae deletion strains, locus YLR262C, strain YPT6 (second series), stronger effect = lower value 0.935 | S. cerevisiae deletion strains, locus YLR262C, strain YPT6, stronger effect = lower value 1.01 | S. cerevisiae deletion strains, locus YLR268W, strain sec22, stronger effect = lower value 1.01 | S. cerevisiae deletion strains, locus YLR320W, strain mms22, stronger effect = lower value 0.991 | S. cerevisiae deletion strains, locus YLR330W, strain CHS5, stronger effect = lower value 1.01 | S. cerevisiae deletion strains, locus YLR342W, strain FKS1 (second series), stronger effect = lower value 1.02 | S. cerevisiae deletion strains, locus YLR342W, strain FKS1, stronger effect = lower value 0.986 | S. cerevisiae deletion strains, locus YLR357W, strain rsc2, stronger effect = lower value 0.953 | S. cerevisiae deletion strains, locus YLR370C, strain arc18, stronger effect = lower value 0.985 | S. cerevisiae deletion strains, locus YLR371W, strain rom2, stronger effect = lower value 1.01 | S. cerevisiae deletion strains, locus YLR384C, strain iki3, stronger effect = lower value 0.999 | S. cerevisiae deletion strains, locus YLR418C, strain cdc73, stronger effect = lower value 1.05 | S. cerevisiae deletion strains, locus YML016C, strain PPZ1, stronger effect = lower value 1.01 | S. cerevisiae deletion strains, locus YML032C, strain rad52, stronger effect = lower value 1 | S. cerevisiae deletion strains, locus YML120C, strain ndi1, stronger effect = lower value 0.989 | S. cerevisiae deletion strains, locus YML124C, strain tub3, stronger effect = lower value 1.02 | S. cerevisiae deletion strains, locus YMR058W, strain fet3, stronger effect = lower value 0.97 | S. cerevisiae deletion strains, locus YMR078C, strain ctf18, stronger effect = lower value 1.02 | S. cerevisiae deletion strains, locus YMR125W, strain sto1, stronger effect = lower value 0.969 | S. cerevisiae deletion strains, locus YMR129W, stronger effect = lower value 0.984 | S. cerevisiae deletion strains, locus YMR205C, strain PFK2, stronger effect = lower value 1.01 | S. cerevisiae deletion strains, locus YMR223W, strain ubp8, stronger effect = lower value 1.03 | S. cerevisiae deletion strains, locus YMR231W, strain pep5, stronger effect = lower value 1 | S. cerevisiae deletion strains, locus YMR307W, strain GAS1, stronger effect = lower value 0.985 | S. cerevisiae deletion strains, locus YNL067W, strain RPL9B, stronger effect = lower value 0.976 | S. cerevisiae deletion strains, locus YNL071W, strain lat1, stronger effect = lower value 0.979 | S. cerevisiae deletion strains, locus YNL128W, strain TEP1, stronger effect = lower value 1.02 | S. cerevisiae deletion strains, locus YNL153C, strain GIM3, stronger effect = lower value 0.95 | S. cerevisiae deletion strains, locus YNL183C, strain NPR1, stronger effect = lower value 0.943 | S. cerevisiae deletion strains, locus YNL209W, strain ssb2, stronger effect = lower value 0.985 | S. cerevisiae deletion strains, locus YNL233W, strain BNI4, stronger effect = lower value 0.988 | S. cerevisiae deletion strains, locus YNL248C, strain rpa49, stronger effect = lower value 0.987 | S. cerevisiae deletion strains, locus YNL250W, strain rad50, stronger effect = lower value 1.02 | S. cerevisiae deletion strains, locus YNL271C, strain bni1, stronger effect = lower value 1.02 | S. cerevisiae deletion strains, locus YNL298W, strain CLA4, stronger effect = lower value 1.02 | S. cerevisiae deletion strains, locus YNL307C, strain MCK1, stronger effect = lower value 1.02 | S. cerevisiae deletion strains, locus YNL322C, strain KRE1 (second series), stronger effect = lower value 0.993 | S. cerevisiae deletion strains, locus YNR049C, strain mso1, stronger effect = lower value 0.99 | S. cerevisiae deletion strains, locus YNR052C, strain pop2, stronger effect = lower value 1.02 | S. cerevisiae deletion strains, locus YOL006C, strain TOP1, stronger effect = lower value 0.977 | S. cerevisiae deletion strains, locus YOL012C, strain htz1 1.02 | S. cerevisiae deletion strains, locus YOL147C, strain pex11, stronger effect = lower value 1.02 | S. cerevisiae deletion strains, locus YOR001W, strain rrp6, stronger effect = lower value 0.993 | S. cerevisiae deletion strains, locus YOR061W, strain CKA2, stronger effect = lower value 1.01 | S. cerevisiae deletion strains, locus YOR069W, strain VPS5, stronger effect = lower value 1.02 | S. cerevisiae deletion strains, locus YOR070C, strain gyp1, stronger effect = lower value 1 | S. cerevisiae deletion strains, locus YOR080W, strain dia2, stronger effect = lower value 0.99 | S. cerevisiae deletion strains, locus YOR083W, strain WHI5, stronger effect = lower value 0.996 | S. cerevisiae deletion strains, locus YOR106W, strain vam3, stronger effect = lower value 0.979 | S. cerevisiae deletion strains, locus YOR136W, strain idh2, stronger effect = lower value 1.01 | S. cerevisiae deletion strains, locus YOR144C, strain elg1, stronger effect = lower value 1.02 | S. cerevisiae deletion strains, locus YOR184W, strain ser1, stronger effect = lower value 1 | S. cerevisiae deletion strains, locus YOR231W, strain MKK1, stronger effect = lower value 0.997 | S. cerevisiae deletion strains, locus YOR265W, strain rbl2, stronger effect = lower value 0.988 | S. cerevisiae deletion strains, locus YOR270C, strain vph1, stronger effect = lower value 0.931 | S. cerevisiae deletion strains, locus YOR290C, strain snf2, stronger effect = lower value 0.967 | S. cerevisiae deletion strains, locus YOR316C, strain cot1, stronger effect = lower value 1.03 | S. cerevisiae deletion strains, locus YPL051W, strain arl3, stronger effect = lower value 1.02 | S. cerevisiae deletion strains, locus YPL078C, strain atp4, stronger effect = lower value 0.976 | S. cerevisiae deletion strains, locus YPL106C, strain sse1, stronger effect = lower value 1 | S. cerevisiae deletion strains, locus YPL240C, strain hsp82, stronger effect = lower value 1 | S. cerevisiae deletion strains, locus YPL241C, strain CIN2, stronger effect = lower value 1.01 | S. cerevisiae deletion strains, locus YPL256C, strain CLN2, stronger effect = lower value 0.985 | S. cerevisiae deletion strains, locus YPR119W, strain clb2, stronger effect = lower value 1.01 | S. cerevisiae deletion strains, locus YPR141C, strain kar3, stronger effect = lower value 1.02 | S. cerevisiae deletion strains, locus YPR163C, strain tif3, stronger effect = lower value 1.02 | S. cerevisiae deletion strains, locus YPR167C, strain met16, stronger effect = lower value 1.02 | S. cerevisiae deletion strains, strain wtn01, stronger effect = lower value 1.03 | S. cerevisiae strains, strain wild type, stronger effect = lower value 1.01
